Active and inactive are the calls of the source. How the source made its calls: active means hit-call score of the fitted dose curve at least 0.9, where 1 is the maximum; inactive means score below 0.9.
Experiments:
Conditions in all cases: mRNA level, 48 h; actives raise or lower the signal
[1] = read-out: Hypoxia-inducible factor 1-alpha (Homo sapiens) (UniProt Q16665); assay: LTEA_HepaRG_HIF1A: Life Technologies and Expression Analysis (LTEA) Assay for Hypoxia-inducible factor 1 (HIF1A) Trancription factor using HepaRG (AID 2283503)
Procedure, shortened: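 Differentiated HepaRG cells in serum-free induction medium exposed 48 h, in duplicate, to 8-point half-log series from 100 uM in 0.5% DMSO. HIF1A mRNA measured by TaqMan qRT-PCR, normalized to ACTB/GAPDH/POLR2A, fitted bidirectionally versus DMSO.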

HGF (gene 3082) = assay: LTEA_HepaRG_HGF: Life Technologies and Expression Analysis (LTEA) Assay for Hepatocyte Growth Facto (HGF) using HepaRG (AID 2283505)
Procedure, shortened: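 Read-out is HGF transcript level by qRT-PCR, normalized to three housekeeping genes, fitted bidirectionally against 0.5% DMSO vehicle. Human HepaRG cells received test chemicals for 48 h at up to 100 uM.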

[2] = read-out: Insulin Like Growth Factor 1 (IGF1), IGF1 (gene 3479); assay: LTEA_HepaRG_IGF1: Life Technologies and Expression Analysis (LTEA) Assay for Insulin Like Growth Factor 1 (IGF1) using HepaRG (AID 2283506)
Procedure, shortened: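 Differentiated HepaRG cells in serum-free induction medium, exposed 48 h in duplicate to 8 half-log concentrations up to 100 uM in 0.5% DMSO. IGF1 mRNA by Fluidigm qRT-PCR, normalised to ACTB, GAPDH and POLR2A.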

[3] = read-out: Intercellular Adhesion Molecule 1 (ICAM1), ICAM1 (gene 3383); assay: LTEA_HepaRG_ICAM1: Life Technologies and Expression Analysis (LTEA) Assay for Intercellular Adhesion Molecule 1 (ICAM1) using HepaRG (AID 2283507)
Procedure, shortened: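 Readout is qRT-PCR mRNA level, normalized to three housekeeping genes and fitted bidirectionally against 0.5% DMSO vehicle. Human HepaRG cultures received compound for 48 h, top concentration 100 uM with half-log dilutions.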

[4] = read-out: Insulin-like growth factor-binding protein 1 (IGFBP1), IGFBP1 (gene 3484); assay: LTEA_HepaRG_IGFBP1: Life Technologies and Expression Analysis (LTEA) Assay for Insulin-like growth factor-binding protein 1 (IGFBP1) using HepaRG (AID 2283508)
Procedure, shortened: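 Thawed HepaRG cells are plated for 48 h, switched to serum-free induction medium, then dosed in duplicate for another 48 h (100 uM top, half-log steps). Lysates in RLT go to qRT-PCR, and gain or loss of signal is fitted relative to vehicle.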

[5] = read-out: Interleukin 6 (IL6), IL6 (gene 3569); assay: LTEA_HepaRG_IL6: Life Technologies and Expression Analysis (LTEA) Assay for Interleukin 6 (IL6) using HepaRG (AID 2283509)
Procedure, shortened: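 HepaRG cells exposed in duplicate for 48 h to eight half-log concentrations, top 100 uM, in 0.5% DMSO serum-free induction medium. mRNA measured by qRT-PCR, normalized to ACTB, GAPDH and POLR2A. Bidirectional fit versus DMSO.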

[6] = read-out: Interleukin 6 Receptor (IL6R), IL6R (gene 3570); assay: LTEA_HepaRG_IL6R: Life Technologies and Expression Analysis (LTEA) Assay for Interleukin 6 Receptor (IL6R) using HepaRG (AID 2283510);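 on AC50: differentiated human HepaRG liver cells in serum-free induction medium; TaqMan qRT-PCR signal normalized to ACTB GAPDH and POLR2A housekeeping genes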
Procedure, shortened: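 Differentiated HepaRG cells, plated 48 h, then exposed in duplicate for 48 h in serum-free induction medium to 8 half-log concentrations (top 100 uM, 0.5% DMSO). IL6R mRNA measured by TaqMan qRT-PCR, normalized to ACTB/GAPDH/POLR2A; bidirectional fit vs DMSO.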

[7] = read-out: Potassium channel subfamily K member 1 (KCNK1), KCNK1 (gene 3775); assay: LTEA_HepaRG_KCNK1: Life Technologies and Expression Analysis (LTEA) Assay for Potassium channel subfamily K member 1 (KCNK1) using HepaRG (AID 2283511)
Procedure, shortened: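 Differentiated HepaRG cells, 48 h exposure in serum-free induction medium with 0.5% DMSO; 8 concentrations, half-log from 100 uM, duplicate. KCNK1 mRNA by qRT-PCR, normalized to ACTB, GAPDH, POLR2A; bidirectional fit vs DMSO.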

[8] = read-out: Keratin 19 (KRT19), KRT19 (gene 3880); assay: LTEA_HepaRG_KRT19: Life Technologies and Expression Analysis (LTEA) Assay for Keratin 19 (KRT19) using HepaRG (AID 2283512)
Procedure, shortened: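 KRT19 transcript levels, measured by Fluidigm qRT-PCR against three housekeeping genes, are fitted for gain or loss of signal relative to DMSO. Human HepaRG cells receive test chemicals (top 100 uM, half-log steps, 0.5% DMSO) for 48 hours.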

[9] = read-out: 3-Hydroxy-3-Methylglutaryl-CoA Synthase 2 (HMGCS2), HMGCS2 (gene 3158); assay: LTEA_HepaRG_HMGCS2: Life Technologies and Expression Analysis (LTEA) Assay for 3-Hydroxy-3-Methylglutaryl-CoA Synthase 2 (HMGCS2) using HepaRG (AID 2283504)
Procedure, shortened: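 HepaRG, plated 48 h then switched to serum-free induction media; cmpd 8-pt, max 100 uM, 1/2-log, 0.5% DMSO, n=2, 48 h. HMGCS2 mRNA by Fluidigm TaqMan qRT-PCR, ACTB/GAPDH/POLR2A norm; bidirectional fit vs DMSO.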

Measured: AC50

Sequence of Hypoxia-inducible factor 1-alpha (Homo sapiens) (Q16665 whole entry, looked up): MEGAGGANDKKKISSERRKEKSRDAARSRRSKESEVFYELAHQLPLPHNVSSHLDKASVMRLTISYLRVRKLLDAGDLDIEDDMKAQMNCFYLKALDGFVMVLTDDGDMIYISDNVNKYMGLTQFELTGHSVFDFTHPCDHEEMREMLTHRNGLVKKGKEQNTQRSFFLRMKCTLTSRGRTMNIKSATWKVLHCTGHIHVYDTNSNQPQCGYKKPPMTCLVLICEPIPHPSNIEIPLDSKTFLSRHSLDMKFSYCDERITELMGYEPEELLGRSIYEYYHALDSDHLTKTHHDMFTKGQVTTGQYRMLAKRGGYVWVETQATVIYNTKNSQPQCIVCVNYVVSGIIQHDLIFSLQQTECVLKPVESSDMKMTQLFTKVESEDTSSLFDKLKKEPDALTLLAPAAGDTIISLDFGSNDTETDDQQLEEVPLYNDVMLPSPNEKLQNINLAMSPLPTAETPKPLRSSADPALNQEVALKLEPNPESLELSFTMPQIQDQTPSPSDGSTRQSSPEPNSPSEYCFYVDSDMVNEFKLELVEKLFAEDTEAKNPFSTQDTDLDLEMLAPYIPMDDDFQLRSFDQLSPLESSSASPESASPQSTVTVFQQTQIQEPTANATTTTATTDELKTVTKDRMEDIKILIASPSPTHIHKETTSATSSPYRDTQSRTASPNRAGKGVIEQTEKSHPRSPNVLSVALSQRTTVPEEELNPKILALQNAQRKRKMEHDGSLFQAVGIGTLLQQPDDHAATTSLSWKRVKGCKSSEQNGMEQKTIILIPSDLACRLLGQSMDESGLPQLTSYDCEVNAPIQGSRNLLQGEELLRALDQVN

CCCCC(CC)COC(=O)CCCCCCCCC(=O)OCC(CC)CCCC (centres undefined)
not listed: [9]
inactive: all other assays above

CCCCCCCCCCCCCCCO
not listed: [2]
inactive: all other assays above

Nc1cccc(N)c1
not listed: [9]
inactive: all other assays above

CC/C(=C\C(=N/O)C(N)=O)C(C)[N+](=O)[O-] (centres undefined)
not listed: [2]
inactive: all other assays above

CCOC(=O)COc1ccc2c(c1)CC(NCC(O)c1cccc(Cl)c1)CC2 (centres undefined)
active: [8] 2.77 µM
not listed: [2]
inactive: all other assays above

CCCCCCCCCCCCc1ccccc1
not listed: [9]
inactive: all other assays above

CC1=CC(=O)CC(C)(C)C1
not listed: [9]
inactive: all other assays above

CCOC(=O)CC(CC(=O)OCC)(OC(C)=O)C(=O)OCC
not listed: [2]
inactive: all other assays above

CN(C)c1ccc(Cc2ccc(N(C)C)cc2)cc1
active: [9] 88.4 µM | [8] 40.8 µM
not listed: [2]
inactive: all other assays above

CCCCC(CC)COC(=O)c1ccc(C(=O)OCC(CC)CCCC)cc1 (centres undefined)
not listed: [2]
inactive: all other assays above

CC1(C)C(=O)N(Br)C(=O)N1Br
not listed: [9]
inactive: all other assays above

Fc1ccccc1[C@@H](F)COC1CCC(Nc2ncnc3[nH]ncc23)CC1 (some centres undefined)
active: [1] 33.1 µM | [9] 45.2 µM | [3] 50 µM | [4] 63.8 µM | [5] 73.7 µM | [8] 12.6 µM
inactive: [7]

CCCCCCCCO
active: [7] 83.9 µM
not listed: [9]
inactive: all other assays above

Clc1nc(Cl)c(Cl)c(Cl)c1Cl
not listed: [9]
inactive: all other assays above

CC(C)CCCCCCOC(=O)c1ccc(C(=O)OCCCCCCC(C)C)c(C(=O)OCCCCCCC(C)C)c1
not listed: [9]
inactive: all other assays above

CCOCCOCCOCCO
not listed: [9]
inactive: all other assays above

COc1ccc2sc(C(=O)Nc3nnn[nH]3)c(OC(C)C)c2c1
active: [1] 72 µM | [9] 86.5 µM | [4] 23.6 µM | [7] 28.1 µM
not listed: [2]
inactive: all other assays above

CCCN(C1CCN(C(=O)C2CCNCC2)CC1)[C@@H]1CCc2ccc(OC)cc2C1
active: [1] 88.2 µM | [3] 77.4 µM | [4] 69.5 µM | [5] 84.2 µM | [6] 50 µM | [8] 13.6 µM
inactive: HGF (gene 3082) | [7]

CC(C)CC(C)(O)C#CC(C)(O)CC(C)C (centres undefined)
not listed: [2] | [9]
inactive: all other assays above

Cc1[nH]cnc1C[C@H]1CCc2c(C)c3ccccc3n2C1=O
active: [1] 24.3 µM | HGF (gene 3082) 10.2 µM | [3] 35.9 µM | [4] 37.2 µM | [5] 84 µM | [6] 79.3 µM | [7] 58.7 µM | [8] 11.5 µM

CCC(C)(C)C(=O)O[C@H]1C[C@@H](C)C=C2C=C[C@H](C)[C@H](CC[C@@H]3C[C@@H](O)CC(=O)O3)[C@H]21
not listed: [2] | [9]
inactive: all other assays above

COCCOCCOCCOC
not listed: [2] | [9]
inactive: all other assays above

NC(=O)NO
not listed: [1] | [2]
inactive: all other assays above

COC(=O)CC(=O)OC
not listed: [2] | [9]
inactive: all other assays above

O=C(OC[C@H]1O[C@@H](OC(=O)c2cc(O)c(O)c(OC(=O)c3cc(O)c(O)c(O)c3)c2)[C@H](OC(=O)c2cc(O)c(O)c(OC(=O)c3cc(O)c(O)c(O)c3)c2)[C@@H](OC(=O)c2cc(O)c(O)c(OC(=O)c3cc(O)c(O)c(O)c3)c2)[C@@H]1OC(=O)c1cc(O)c(O)c(OC(=O)c2cc(O)c(O)c(O)c2)c1)c1cc(O)c(O)c(OC(=O)c2cc(O)c(O)c(O)c2)c1
active: HGF (gene 3082) 15.2 µM | [3] 6.76 µM | [4] 9.51 µM | [5] 10.5 µM | [6] 15.2 µM
inactive: [1] | [2] | [7] | [8]

Nc1nc2ncc(CNc3ccc(C(=O)N[C@@H](CCC(=O)O)C(=O)O)cc3)nc2c(=O)[nH]1
not listed: [1] | [9]
inactive: all other assays above

COc1ccc(-n2nc(C(F)F)cc2-c2ccc(S(C)=O)cc2)cc1 (centres undefined)
not listed: [2] | [9]
inactive: all other assays above

O=C(O)c1cc(N=Nc2ccc(S(=O)(=O)Nc3ccccn3)cc2)ccc1O
not listed: [1] | [4]
inactive: all other assays above

COC(=O)c1c(Cl)c(Cl)c(C(=O)OC)c(Cl)c1Cl
not listed: [9]
inactive: all other assays above

Cc1ccc(O)cc1
not listed: [1]
inactive: all other assays above

Oc1ccc2c(c1)-c1ccccc1C2
active: [8] 25 µM
not listed: [2] | [9]
inactive: all other assays above

Cc1ccc(S(=O)(=O)O)cc1C
not listed: [9]
inactive: all other assays above

C1N2CN3CN1CN(C2)C3
not listed: [2] | [9]
inactive: all other assays above

CC(C)CCO
not listed: [2] | [9]
inactive: all other assays above

CC(C)=CCC/C(C)=C/CO
not listed: [1] | [2] | [9]
inactive: all other assays above

On1ccccc1=S
not listed: [2] | [9]
inactive: all other assays above

O=C(CCCCCCCCc1cccnc1)N1CCC(C=C(c2ccccc2)c2ccccc2)CC1
inactive: [8]
active: [1] 77.2 µM | HGF (gene 3082) 11.9 µM | [3] 16.4 µM | [4] 28.5 µM | [5] 22.6 µM | [6] 89.3 µM | [7] 50 µM

CC(=O)OC[C@H]1O[C@@](COC(C)=O)(O[C@H]2O[C@H](COC(C)=O)[C@@H](OC(C)=O)[C@H](OC(C)=O)[C@H]2OC(C)=O)[C@@H](OC(C)=O)[C@@H]1OC(C)=O
not listed: [2] | [9]
inactive: all other assays above

O=C1CCC(N2C(=O)c3ccccc3C2=O)C(=O)N1 (centres undefined)
not listed: [1]
inactive: all other assays above

CC(O)CN(CCN(CC(C)O)CC(C)O)CC(C)O (centres undefined)
not listed: [1] | [2] | [9]
inactive: all other assays above

O=P(OC(CCl)CCl)(OC(CCl)CCl)OC(CCl)CCl
inactive: [1] | HGF (gene 3082) | [6] | [7]
active: [3] 84.1 µM | [4] 62.7 µM | [5] 79.6 µM | [8] 50 µM

COc1ccc(/C=C/S(=O)(=O)NC(=O)c2ccc(C)cc2Cl)cc1
not listed: [2] | [9]
inactive: all other assays above

CC(C)=CCC/C(C)=C\CO
not listed: [1] | [5] | [9]
inactive: all other assays above

Cn1cnc([N+](=O)[O-])c1Sc1ncnc2nc[nH]c12
active: [9] 3.93 µM | [3] 3.59 µM | [4] 2.75 µM | [7] 4.15 µM | [8] 5.94 µM
inactive: HGF (gene 3082) | [2] | [5] | [6]

CC[C@H](C)C(=O)O[C@H]1C[C@@H](C)C=C2C=C[C@H](C)[C@H](CC[C@@H]3C[C@@H](O)CC(=O)O3)[C@H]21
not listed: [7] | [9]
inactive: all other assays above

CCOC(=O)c1ccc(C2CCC(NC[C@H](O)COc3ccc(O)c(NS(C)(=O)=O)c3)CC2)cc1 (some centres undefined)
active: [8] 2.04 µM
not listed: [2] | [9]
inactive: all other assays above

CC[C@H]1OC(=O)[C@H](C)[C@@H](O[C@H]2C[C@@](C)(OC)[C@@H](O)[C@H](C)O2)[C@H](C)[C@@H](O[C@@H]2O[C@H](C)C[C@H](N(C)C)[C@H]2O)[C@](C)(O)C[C@@H](C)C(=O)[C@H](C)[C@@H](O)[C@]1(C)O
not listed: [1] | [9]
inactive: all other assays above

Source: PubChem BioAssay (EPA / NIEHS)
